The list is not random: actives were taken first. Their share in the collection is about 6.6%.
GRIN3A LBD mod: binders of NR3A ligand-binding domain, primary screen, biophysical, differential scanning fluorimetry, uHTS; Glutamate receptor ionotropic, NMDA 3A (GRIN3A) ligand-binding domain; NR3A LBD differential scanning fluorimetry, Tm shift; 0% = protein alone, 100% = glycine-bound protein; Tm shift relative to glycine control, % at 25 µM; actives 2.5% (n = 340,000); AID 1259313, 2017;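 active means melting temperature shift of at least 10% of the positive control shift, at one fixed dose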
Mdm2-MdmX inh: inhibitors of human Mdm2-MdmX association, primary screen, cell-based, luminescence, split luciferase, SaOS-2, uHTS; Protein Mdm4 (Homo sapiens) + E3 ubiquitin-protein ligase Mdm2 (Homo sapiens), …; SaOS-2 split-luciferase Mdm2/MdmX complementation; inhibition, % at 8 µM; actives 3% (n = 330,000); AID 485346, 2010;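 active means inhibition of at least 50% at 8 µM in the primary screen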
Target sequence (O15151 whole entry, looked up): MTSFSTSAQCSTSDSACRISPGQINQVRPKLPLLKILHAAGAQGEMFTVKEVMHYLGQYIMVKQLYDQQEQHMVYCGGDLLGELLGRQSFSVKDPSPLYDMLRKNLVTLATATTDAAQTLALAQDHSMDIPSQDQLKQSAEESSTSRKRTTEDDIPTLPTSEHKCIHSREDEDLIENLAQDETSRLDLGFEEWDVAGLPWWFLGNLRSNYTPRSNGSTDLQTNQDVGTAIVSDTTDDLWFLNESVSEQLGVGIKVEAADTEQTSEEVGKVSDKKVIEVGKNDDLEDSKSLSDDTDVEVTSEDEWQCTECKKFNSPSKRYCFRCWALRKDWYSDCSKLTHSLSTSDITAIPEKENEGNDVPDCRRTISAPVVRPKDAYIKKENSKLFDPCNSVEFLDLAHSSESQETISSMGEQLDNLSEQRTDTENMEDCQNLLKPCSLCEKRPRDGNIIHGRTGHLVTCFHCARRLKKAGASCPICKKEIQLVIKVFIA
Target sequence (Q00987 whole entry, looked up): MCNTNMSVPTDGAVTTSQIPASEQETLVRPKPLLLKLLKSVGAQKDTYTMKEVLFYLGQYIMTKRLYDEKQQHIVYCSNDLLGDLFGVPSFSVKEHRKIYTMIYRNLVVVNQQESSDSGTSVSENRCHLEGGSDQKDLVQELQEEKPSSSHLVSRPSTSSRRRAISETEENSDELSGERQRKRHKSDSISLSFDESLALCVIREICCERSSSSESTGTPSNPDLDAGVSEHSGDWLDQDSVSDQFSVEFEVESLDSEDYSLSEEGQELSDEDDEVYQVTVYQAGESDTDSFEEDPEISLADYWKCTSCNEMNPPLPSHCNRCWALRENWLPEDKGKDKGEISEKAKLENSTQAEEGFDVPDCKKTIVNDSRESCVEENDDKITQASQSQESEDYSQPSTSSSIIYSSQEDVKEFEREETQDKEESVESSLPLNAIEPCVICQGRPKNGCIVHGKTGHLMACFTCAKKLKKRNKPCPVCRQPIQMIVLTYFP
Gli-Sufu block: Gli-Sufu pathway antagonists, primary screen, luciferase luminescence, Sufu-KO-LIGHT cells, uHTS; Sufu-KO-LIGHT fibroblasts, Gli luciferase reporter luminescence; inhibition, % at 5 µM; actives 0.74% (n = 340,000); AID 588413, 2011;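 active means inhibition above about 55%, limit read from the data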;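 further: 0% = DMSO-treated cells and 100% = wells with medium but no cells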
MPTP block: mitochondrial permeability transition pore inhibitors, primary screen, biochemical, isolated mouse mitochondria, absorbance | Ca2+ swelling absorbance, 30 min | inhibition, % at 10 µM | actives 1.4% (n = 360,000);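 active means inhibition of 50% or more, scaled per plate between neutral and stimulator controls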;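 further: 0% = DMSO wells given calcium and 100% = 1 mM EGTA wells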
Beta cell apopt: inhibitors of cytokine-induced beta cell apoptosis, primary screen, luminescence; INS-1E cytokine-induced death, ATP luminescence, 48 h; percent of positive-control rescue, neutral wells zero; actives 0.8% (n = 300,000); protection from apoptosis, % (concentration not given with the values);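 active means Every replicate reaches about 75%, or at least half do and their mean reaches it too, limit read from the data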;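 further: 0% = cytokine-treated negative control wells and 100% = positive control rescue; higher means more ATP so stronger rescue from cytokine killing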
CSC inhib: cancer stem cell viability inhibitors, primary screen, luminescence. AID 2717, 2010. cancer stem cell-like cells viability. inhibition, % at 7.5 µM. actives 1.1% (n = 300,000); in the data active means inhibition above about 75%; tested in HMLE shEcad cells
Mdm2 MdmX conf: Mdm2-MdmX complex disruptors, retested hits, confirmation, luminescence, single concentration | Mdm2-MdmX binding, luminescent assay | inhibition, % at 8 µM | actives 55% (n = 10,000) | shares compounds with Mdm2-MdmX inh; in the data active means inhibition above about 40%
FLuc counter: full-length luciferase signal inhibition, confirmation, counter-screen for Mdm2/MdmX interaction inhibitor project, cell-based, single concentration, SaOS-2 | shares compounds with Mdm2-MdmX inh | inhibition, % at 8 µM | SaOS-2 full-length luciferase counterscreen, luminescence | actives 77% (n = 6,200);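 active means mean inhibition at 8 µM reaching about 37%, which flags the compound as non-specific, limit read from the data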;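 further: p53-null SaOS-2 cells with luciferase driven by a doxycycline-inducible promoter; compound on cells about two nights before reading with doxycycline added after day one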
* marks the source's active call; other numbers are inactive results; . = not tested or not shown.

SMILES	GRIN3A LBD mod	Mdm2-MdmX inh	Gli-Sufu block	MPTP block	Beta cell apopt	CSC inhib	Mdm2 MdmX conf	FLuc counter
Cc1cc(C(=O)N/N=C/c2cc(Br)ccc2OC(=O)c2ccccc2Cl)n[nH]1	0.7	57.5*	-0.9	0.5	.	.	46.0*	53.0*
COc1ccc(-c2cc(C(=O)Nc3ccccc3O)c3ccccc3n2)cc1OC	-3.0	52.1*	-2.6	-1.5	16.5	31.3	51.9*	106.9*
Cc1cc(C)cc(OCC(=O)NNC(=S)NC(=O)C2CC2)c1	1.5	37.7	-13.5	0.5	8.3	-5.4	.	.
Cc1cccc(NC(=O)c2cc(-c3c(C)cc(C)cc3O)n[nH]2)c1	-10.9	-12.4	16.3	0.2	-3.7	-6.4	.	.
O=C(NCc1ccccc1)C1C(=O)Nc2ccccc2C(=O)N1c1ccc2c(c1)OCCO2 (stereo unspecified)	.	.	.	-0.3	.	.	.	.
CCC1=Nc2cc(C(=O)NCCCN3CCN(C)CC3)ccc2Sc2ccccc21	0.1	18.8	17.2	-2.0	-3.0	-17.7	.	.
COc1ccc(OC)c(-c2cc(-c3cccnc3)nc(N)c2C#N)c1	-2.5	63.1*	-2.9	1.3	3.4	76.3*	62.0*	76.2*
CC(=O)O[C@@]12CO[C@@H]1C[C@H](O)[C@@]1(C)C(=O)[C@H](O)C3=C(C)[C@@H](OC(=O)[C@H](O)[C@@H](NC(=O)OC(C)(C)C)c4ccccc4)C[C@](O)([C@@H](OC(=O)c4ccccc4)[C@H]21)C3(C)C	.	55.8*	.	.	.	54.7	62.0*	52.6*
COc1cc(CNCCO)cc(Br)c1OCc1ccccc1Cl	-1.1	57.2*	-19.4	9.7	7.4	28.7	14.2	.
CCOc1ccccc1NC(=O)NNS(=O)(=O)c1cc(OC)ccc1OC	0.3	21.1	1.4	0.9	-2.6	-6.2	.	.
COc1ccc(NS(=O)(=O)c2cc(NC(=O)c3ccco3)ccc2N2CCCCC2)cc1	1.7	59.7*	5.3	1.0	12.4	52.2	39.8	59.6*
COc1cc(NC(=O)COc2ccccc2)ccc1NC(=O)c1ccco1	-10.2	-1.4	-7.1	1.0	-4.7	-5.5	.	.
COc1ccccc1C(C)NC(=O)CCOc1cccc(C)c1 (stereo unspecified)	0.2	-12.7	19.1	-0.3	-0.4	-1.7	.	.
COCCn1c(C)cc(C(=O)COC(=O)c2cccc(O)c2)c1C	-1.0	74.5*	43.3	2.3	1.5	-8.8	84.7*	71.0*
CC(C)Nc1ccccc1	-1.4	13.9	-18.5	-0.4	1.9	-13.1	.	.
c1ccc2c(C[C@@H]3CNCCN3CCCCC3CCCCC3)cccc2c1	-6.0	33.1	2.0	0.5	4.4	33.8	.	.
O=C(O)CN1C(=O)/C(=C\c2cc(Br)ccc2OCc2ccccc2F)SC1=S	5.9	-10.2	0.5	4.0	-4.6	53.5	.	.
COc1ccc(NS(=O)(=O)c2cccc(C(=O)NNC(=O)c3ccccc3OC)c2)cc1	-1.7	-8.2	3.5	-2.9	1.1	-4.4	.	.
CCC1CCCCN1CCCNS(=O)(=O)c1ccc2c(c1)oc(=O)n2C (stereo unspecified)	-0.7	22.3	4.0	-0.4	0.4	21.6	.	.
CC(=O)Nc1ccc(S(=O)(=O)N2c3ccc(F)cc3CCC2C)cc1 (stereo unspecified)	-3.3	48.8	-1.1	5.5	15.2	57.5	.	.
COc1cc2cncc(Cc3ccc(Cl)cc3)c2cc1OC	0.9	68.6*	1.2	-0.4	-9.6	0.5	65.3*	26.2
COc1ccc(-c2c(C#Cc3ccc(N(C)C)cc3)c3ccccc3n2C)cc1	-0.2	52.5*	4.4	1.8	6.5	.	9.3	.
Nc1ncc(-c2ccccc2)c(-c2ccc(O)cc2O)n1	-33.7	61.0*	23.2	-1.0	-12.8	2.3	30.8	.
CN(C)CCCNC(=O)C[C@H]1C[C@H](C(=O)N2CCCCC2)[C@@]2(CCc3ccccc3)c3[nH]c4ccc(Cl)cc4c3CCN2C1=O	-5.5	97.4*	-6.1	-5.1	.	.	91.0*	51.2*
O=C(NCc1ccccc1Cl)c1ccc(S(=O)(=O)NCc2ccco2)cc1	4.6	3.5	-1.6	-0.3	.	.	.	.
SMILES	GRIN3A LBD mod	Mdm2-MdmX inh	Gli-Sufu block	MPTP block	Beta cell apopt	CSC inhib	Mdm2 MdmX conf	FLuc counter
C=CCn1c(SCC(=O)NCc2ccco2)nc2sc3c(c2c1=O)CCCC3	3.5	2.4	-3.5	1.7	3.7	-11.1	.	.
COc1cc(C2c3cc4c(cc3OC(NCc3ccccc3)C2C)OCO4)cc(OC)c1OC (stereo unspecified)	-0.3	.	42.0	-0.5	.	.	.	.
CC(NCC(O)COCCC12CC3CC(CC(C3)C1)C2)c1ccccc1 (stereo unspecified)	-2.8	100.4*	14.2	2.3	88.5*	105.2*	98.8*	36.9*
NC1=NC(=Nc2ccc(Cl)cc2)c2ccccc21	-2.5	55.0*	1.7	-0.7	-7.4	28.2	-12.2	.
COc1cccc(C(=O)Nc2ccc(NC(=O)c3ccco3)c(Cl)c2)c1	7.6	-6.7	-11.7	2.9	-7.8	8.8	.	.
Cc1[nH]nc2nc(SCC(=O)NCC3CCCO3)n(-c3ccc(Br)cc3)c(=N)c12 (stereo unspecified)	-5.6	27.6	5.8	-0.6	2.8	-3.1	.	.
COc1ccc2oc(-c3ccc(NC(=O)c4ccc(N5CCOCC5)c([N+](=O)[O-])c4)cc3)nc2c1	37.4*	56.3*	-6.5	23.7	13.5	8.7	27.5	.
Cn1cncc1C#Cc1c(C=O)[nH]c2ccccc12	-0.6	71.0*	2.8	-3.3	-6.4	42.4	41.5*	65.8*
CC(NC(=O)C1CCCN1S(=O)(=O)c1cccc2nsnc12)c1ccccc1 (stereo unspecified)	1.2	6.2	35.3	-2.1	4.3	11.3	.	.
Nc1ncnc(NCc2ccccc2)c1[N+](=O)[O-]	-16.0	26.2	-21.4	0.0	-4.9	-18.1	.	.
CC(=O)OC[C@]12CC[C@H]3[C@@](C)(CC[C@H]4C(C)(C)CCC[C@]34C)[C@@H]1C[C@@H](C1=CC(=O)O[C@@H]1OC(C)=O)O2	.	100.5*	.	.	91.7*	125.5*	98.7*	2.2
C=CCn1cnc2c(c1=O)c1nc3ccccc3nc1n2/N=C/c1cc(OC)c(OC)c(OC)c1	-2.8	85.5*	4.2	-1.3	102.1*	40.8	75.0*	64.8*
Cn1c(N)c(S(=O)(=O)N2CCN(c3ccccc3Cl)CC2)c(=O)n(C)c1=O	0.4	-4.9	-1.4	0.3	-2.0	-28.4	.	.

High-throughput results as filed in PubChem BioAssay.
